# PubChem BioAssay AID493185 (National Center for Advancing Translational Sciences (NCATS), 2011)
# Calls of active or inactive are those of the source. Calls follow the shape of the dose curve; as a rule, active = well fitted activation curve with a large enough effect; inconclusive = small, poorly fitted or top-dose-only effect; inactive = no such curve, though single readings can be large or run the other way.
# Experiment: Counterscreen for Identifying a Potential Treatment of Ataxia-Telangiectasia: Hit Validation; as to activation: 0% is about no effect
# Conditions: cell-free AlphaLISA/AlphaScreen artifact counterscreen, PBS only, no cells; series mostly up to 76.9 µM; activation: at the top concentration
# Outline: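 Without cells, compounds at up to 76.7 uM final were combined with premixed anti-pKAP1/anti-KAP1 AlphaLISA bead reagents, protease inhibitors and lysis buffer; signal read after 6 hr at 25C to flag assay-platform artifacts.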
# Potency is read from the fitted curve at half-maximal effect.
SMILES,activation,Potency
O=C1C2C3C=CC(CC3)C2C(=O)N1c1cccc(Br)c1 (configuration not stated),-9.23% (inactive),–
COc1ccccc1C(=O)NC(=O)Nc1cccc(Cl)c1,1.64% (inactive),–
CC(C)CC(=O)Nc1c2c(nn1-c1cccc(Cl)c1)CS(=O)C2 (configuration not stated),-5.74% (inactive),–
CCN(CC)S(=O)(=O)c1ccc(Cl)c(NC(=O)CCCCl)c1,6.77% (inactive),–
S=c1[nH]nc(C2CCCCC2)n1/N=C/c1ccc(Br)cc1,-2.26% (inactive),–
Cc1cccc(NC(=O)/C(C#N)=C/c2ccc(F)cc2)n1,-13.1% (inactive),–
Cc1ccc2c(c1)C(=O)CC(O)(C(F)(F)F)O2 (configuration not stated),-6.56% (inactive),–
COC(=O)Cc1ccc(NC(=S)NCCSc2ccc(Cl)cc2)cc1,3.08% (inactive),–
CCOC(=O)CNS(=O)(=O)Cc1ccccc1,6.77% (inactive),–
CCOc1ccc(NC2=NCC(=O)N2Cc2cccs2)cc1,0% (inactive),–
COc1cc(/C=N/NC(=O)c2c(C)nc3ccc(Cl)cn23)cc(OC)c1OC,–,58.2 µM (active)
CC1Cc2ccccc2N1C(=O)CSc1nnnn1-c1ccc2c(c1)OCCO2 (configuration not stated),18.8% (inactive),–
C=CS(=O)(=O)c1sc(Cl)c(N2CCOCC2)c1[N+](=O)[O-],-5.74% (inactive),–
Brc1c(C[n+]2ccccc2)nc2ccccn12,23.3% (inactive),–
CNC(=O)Cc1csc2ccc(C)cc12,3.28% (inactive),–
Cc1ccc(NC(=O)NC(=O)N(C(C)C)S(C)(=O)=O)nc1,3.76% (inactive),–
O=c1c(-c2ccc(Cl)cc2)c[nH]n1-c1ccccc1,-4.1% (inactive),–
COc1cc(C(=O)NCCC(=O)NCCCN2CCCCC2)cc(OC)c1OC,19.2% (inactive),–
C=CCC(CC)C(=O)NC(=O)N1CCCc2ccccc21 (configuration not stated),-6.15% (inactive),–
COc1ccc2nc(C)cc(Nc3ccc(C(=O)O)cc3)c2c1,11.5% (inactive),–
CCOC(=O)NC(C(Cl)(Cl)Cl)S(=O)(=O)c1ccccc1 (configuration not stated),-9.77% (inactive),–
CN(C)c1ccc2nc3ccc(=[N+](C)C)cc-3sc2c1,–,11.6 µM (active)
